Assay results taken from PubChem BioAssay.
Calls of active or inactive are those of the source.

How the values were obtained:
[1] = A549 cell viability effects, profiling panel, calcein-AM fluorescence, 48 h, basal (AID 1162); settings: higher = more signal
[2] = adipocyte viability effects, profiling panel, cell-based, 3T3-L1 adipocytes, calcein-AM fluorescence, 48 h, basal (AID 1163); settings: 3T3-L1 adipocytes viability, higher = more signal
[3] = HepG2 cell viability effects, profiling panel, calcein-AM fluorescence, 48 h, basal (AID 1164); settings: higher = more signal
[4] = MM1S cell viability effects, profiling panel, calcein-AM fluorescence, 48 h, basal (AID 1165); settings: higher = more signal;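 also: viability of MM1S multiple myeloma cells under basal unstimulated conditions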
[5] = basal RPMI8226 viability, no added stimulus, profiling panel, cell-based, calcein-AM fluorescence, 48 h, PK04 Diversity Set (AID 1166); settings: RPMI8226 myeloma viability, higher = more signal;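 also: cells grown under basal conditions without added stimulus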
[6] = basal HepG2 mitochondrial membrane potential changes, profiling panel, cell-based, JC-1 fluorescence, 24 h, 100 nL compound (AID 1167); settings: higher = more signal
[7] = basal 3T3-L1 adipocyte mitochondrial potential changes, profiling panel, cell-based, JC-1 fluorescence, 3T3-L1 adipocytes, 24 h, 100 nL compound (AID 1168); settings: JC-1 mitochondrial fluorescence, higher = more signal, called active from +8 up or from −8 down
[8] = basal RPMI8226 mitochondrial membrane potential changes, profiling panel, cell-based, JC-1 fluorescence, 24 h, 100 nL compound (AID 1169); settings: RPMI8226 myeloma, JC-1 mitochondrial potential fluorescence, higher = more signal
[9] = basal MM1S mitochondrial membrane potential changes, profiling panel, cell-based, JC-1 fluorescence, 24 h, 100 nL compound (AID 1170); settings: higher = more signal
[10] = A549 lung cancer cell viability effects, profiling panel, resazurin fluorescence, 24 h, PK04 Diversity Set (AID 1171); settings: higher = more signal, called active from +8 up or from −8 down
Also: test concentration not given here.

Structure (SMILES)	z-score [1]	z-score [2]	z-score [3]	z-score [4]	z-score [5]	z-score [6]	z-score [7]	z-score [8]	z-score [9]	z-score [10]
COCC(=C=CC[C@H](O)c1ccc(OCCO)cc1)C[C@H](O)c1cc(Cl)cc(Cl)c1O	-1.05	0.0622	-0.616	-2.31	-0.638	-0.0342	0.138 (inactive)	0.04	-1.42	0.799 (inactive)
Cc1ccc(S[C@]2(C(=O)NCC(C)C)CC(=O)N(Cc3ccccc3)[C@@H]2c2ccc(CO)cc2I)cc1	0.715	0.752	0.38	-2.1	-2.73	-0.329	-1.23 (inactive)	-0.813	-0.528	0.999 (inactive)
O=C(OCCF)C1=CCC(c2cccc(Cl)c2)O1 (stereo not given)	0.558	-0.0426	0.303	1.17	0.669	0.89	1.15 (inactive)	-1.07	-0.157	-0.61 (inactive)
C=CC[C@@]1(C(=O)O)N=C(c2ccc(OCCCO)cc2)O[C@@H]1c1ccccc1N=[N+]=[N-]	0.179	-0.76	0.47	-0.756	-0.577	-1.95	-0.366 (inactive)	-0.919	-0.947	-0.514 (inactive)
O=C1C2C=CC(C(O)c3ccc(F)cc3)N(Nc3ccccc3)C2C(=O)N1c1ccccc1 (stereo not given)	0.257	-1.66	-0.114	0.561	-0.149	-1.58	-0.0708 (inactive)	-0.0118	-1.01	-0.111 (inactive)
[N-]=[N+]=NCc1ccccc1[C@@H]1OC(c2ccc(OCCCO)cc2)=N[C@]1(Cc1ccccc1)C(=O)N1CCCCC1	0.251	0.445	0.525	-0.604	-3.3	-0.227	0.467 (inactive)	-1.23	-0.354	0.583 (inactive)
CCOC(=O)C[C@H]1[C@H](OC(=O)c2ccc(-c3ccccc3)cc2)[C@@H](NC(=O)Cc2ccc(OC)cc2)c2cc(OCCCO)ccc2N1C(=O)c1ccc2ccccc2n1	-0.315	-0.357	0.143	-0.514	-0.129	0.176	0.824 (inactive)	0.0708	-0.625	0.596 (inactive)
COC(=O)[C@@]1(Cc2ccc(OC)cc2)[C@H]2c3cc(C(=O)N4CCCC4)n(CCc4c[nH]c5cc(F)ccc45)c3C[C@H]2CN1C(=O)c1ccccc1	0.866	-0.124	0.172	-1.08	-0.758	-0.37	0.492 (inactive)	-0.304	-0.662	0.313 (inactive)
O=C1O[C@H](c2ccccc2)[C@H](c2ccccc2)N2[C@H]1[C@@H](C(=O)O)[C@]1(C(=O)Nc3ccc(C#CC4=CCCCC4)cc31)[C@H]2c1ccc(OCCO)cc1	0.199	-0.774	0.122	-2.72	-4.06	-4.3	-3.28 (inactive)	-0.949	-1.53	0.729 (inactive)
COCCOC(=O)N1C(=O)[C@@]2(c3cc(C#CCCO)ccc31)[C@H](c1ccc(O)cc1)N1[C@H](c3ccccc3)[C@H](c3ccccc3)OC(=O)[C@H]1[C@@H]2C(N)=O	0.111	-0.0323	1.97	0.189	-0.934	-0.958	-1.44 (inactive)	0.057	-0.915	-0.322 (inactive)
CCCCCN1CC=CC23O[C@@H]4C=CCOC(=O)[C@@H]4[C@H]2C(=O)N(CCCO)[C@@H]3C1=O (stereo not given in full)	-0.279	2.21	-0.721	0.364	-0.0478	-1.29	-0.883 (inactive)	-0.022	0.208	-0.15 (inactive)
C=C[C@H](COC(C)=O)N(Cc1ccc(OC(C)=O)c(OC)c1)S(=O)(=O)c1ccc(Br)cc1	1.18	0.139	0.285	0.594	0.394	0.43	1.19 (inactive)	0.825	-0.886	0.353 (inactive)
CC=CC(O)C1C=CC2C(=O)N(c3ccccc3)C(=O)C2N1Nc1ccc(C(C)C)cc1 (stereo not given)	0.0409	0.146	0.645	-0.0872	-0.849	-1.09	-1.32 (inactive)	-0.467	-1.08	-1.65 (inactive)
CCCCC=C[C@@H](NC(=O)c1ccco1)c1ccccc1	-1.08	-0.872	0.264	-0.499	-1.16	0.989	0.0899 (inactive)	0.112	-1.05	0.335 (inactive)
CO[C@H]1O[C@H](CO)[C@@H](OC(=O)Nc2ccc(Oc3ccccc3)cc2)[C@H](OC(=O)Nc2ccccc2)[C@H]1OC(=O)Nc1ccccc1	-1.63	0.547	-3.37	-2.24	-3.61	-0.684	1.2 (inactive)	-1.31	-0.427	-3.41 (inactive)
O=C1O[C@@H](c2ccccc2)[C@@H](c2ccccc2)N2[C@@H](c3ccc(O)cc3)[C@]3(C(=O)Nc4ccc(C#CC5=CCCCC5)cc43)[C@@H](C(=O)O)[C@H]12	1.09	0.369	1.2	-0.294	-0.412	-0.956	0.619 (inactive)	-0.177	1.04	1.86 (inactive)
